# In PubChem BioAssay:
# Results filed as inconclusive are left out. The source made the active and inactive calls.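 How the source made its calls, unless noted: active means normalized viability below 100% at a tested concentration; inactive means the rest.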
# What was measured:
# [1] = viability loss in pontine glioma line – cell-based, SU-DIPG-XVII, MIPE5.0, CellTiter-Glo, qHTS, dose response (AID 1347060; cut-off not given, nearly all actives have AC50 up to about 26 µM;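 on AC50: cells exposed to compound for 48 hours before viability readout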); conditions: CellTiter-Glo ATP luminescence
# [2] = viability loss in pontine glioma line – cell-based, SU-DIPG-XIII, MIPE4.0, CellTiter-Glo, qHTS, dose response (AID 1347061; cut-off not given, nearly all actives have AC50 up to about 37 µM;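 further: cells exposed to compound for 48 hours before readout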); conditions: CellTiter-Glo ATP luminescence
# [3] = viability loss in pontine glioma line – cell-based, JHH-DIPG-1, MIPE4.0, CellTiter-Glo, qHTS, dose response (AID 1347062; cut-off not given, nearly all actives have AC50 up to about 27 µM;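 on AC50: cells exposed to compound for two days before readout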); conditions: JHH-DIPG-1 viability, CellTiter-Glo ATP luminescence
# [4] = viability loss in pontine glioma line – cell-based, SU-DIPG-IV, MIPE4.0, CellTiter-Glo, qHTS, dose response (AID 1347063; cut-off not given, nearly all actives have AC50 up to about 30 µM;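 further: compound exposure lasted 48 hours before the viability readout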); conditions: CellTiter-Glo ATP luminescence
# [5] = viability loss in pontine glioma line – cell-based, SU-DIPG-XIII, MIPE5.0, CellTiter-Glo, qHTS, dose response (AID 1347064; cut-off not given, nearly all actives have AC50 up to about 23 µM;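 on AC50: cells exposed to compound for 48 hours before the viability read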); conditions: CellTiter-Glo ATP luminescence
# [6] = viability loss in pontine glioma line – cell-based, SU-DIPG-XXV, MIPE5.0, CellTiter-Glo, qHTS, dose response (AID 1347065; cut-off not given, nearly all actives have AC50 up to about 26 µM;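 further: cells exposed to compound for 48 hours before ATP readout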); conditions: CellTiter-Glo ATP luminescence
# [7] = growth inhibition of DIPG cells – cell-based, MIPE5.0 library, qHTS (AID 1347068; cut-off not given, nearly all actives have IC50 up to about 30 µM;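 on IC50: cells exposed to compound for 48 hours before viability readout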); conditions: SU-DIPG-XXV viability
# [8] = JHH-DIPG-1 glioma cell viability, MIPE5.0 library, CellTiter-Glo luminescence, qHTS (AID 1347067; cut-off not given, nearly all actives have AC50 up to about 26 µM;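 further: cells exposed to compound for 48 hours before readout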); conditions: JHH-DIPG-1 glioma viability, CellTiter-Glo ATP luminescence
# [9] = compounds altering HSF1 focus formation in cells – imaging, Selleck Cancer Library (AID 1347162; in the data active means plate-normalised HSF1 focus index below about 0.46); conditions: human cells, HSF1 nuclear foci imaging, at 10 µM; SSMD: measured here: HSF1 foci SSMD mean; cell count: measured here: cell number; plate-normalised HSF1 focus index: stronger effect = lower value
# [10] = viability loss with induced miR-34 in A549 – imaging, A549 dox-inducible miR-34, nuclei and caspase counts, primary screen (AID 1347080;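 active means compounds whose cell count with miR-34 switched on is under 0.7 times the count with it off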); conditions: A549 miR-34 inducible, Hoechst nuclei count, 48 h
# [11] = MELAS cybrid and Rieske KO viability enhancers – cell-based, MELAS cybrids, Rieske KO mouse fibroblasts, CellTiter-Glo, primary screen (AID 1508586;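 active means mean z-score across replicates of 1.96 or higher in either the MELAS or the Rieske mutant cell line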;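 further: z relative to plate mean and SD of compound and empty wells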); conditions: low glucose
# [12] = drug combination growth inhibition, ovarian cancer – cell-based, oncology-focused library, rucaparib conditional, profiling panel (AID 1508598); conditions: patient-derived ovarian cancer cells, CellTiter-Glo viability, 144 h, stronger effect = lower value
# [13] = growth inhibition of DIPG cells – cell-based, MIPE4.0 library, CellTiter-Glo luminescence, qHTS (AID 1347066; cut-off not given, nearly all actives have AC50 up to about 30 µM;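 further: cells exposed to compound for 48 hours before readout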); conditions: SU-DIPG-VI viability, CellTiter-Glo ATP luminescence
# [14] = stronger effect = lower value, cell number ratio, induced over uninduced
# [15] = measured here: relative caspase fold change +Dox/-Dox
# [16] = measured here: total cells with miR-34 induction, stronger effect = lower value
# [17] = measured here: total cells without miR-34 induction
# [18] = MELAS cybrid survival, CellTiter-Glo 48 h, stronger effect = higher value
# [19] = Rieske KO mouse fibroblast survival, CellTiter-Glo 72 h
# [20] = at 0.000305 µM, OCI-C5x cells, with rucaparib 10 µM, 100% = cells with rucaparib alone
# [21] = at 0.000305 µM, OCI-C5x cells, without rucaparib
# [22] = at 0.000305 µM, OCI-P5x cells, with rucaparib 20 µM, 100% = cells with rucaparib alone
# [23] = at 0.000305 µM, OCI-P5x cells, without rucaparib
# [24] = at 0.00122 µM, OCI-C5x cells, with rucaparib 10 µM, 100% = cells with rucaparib alone
# [25] = at 0.00122 µM, OCI-C5x cells, without rucaparib
# [26] = at 0.00122 µM, OCI-P5x cells, with rucaparib 20 µM, 100% = cells with rucaparib alone
# [27] = at 0.00122 µM, OCI-P5x cells, without rucaparib
# [28] = at 0.00488 µM, OCI-C5x cells, with rucaparib 10 µM, 100% = cells with rucaparib alone
# [29] = at 0.00488 µM, OCI-C5x cells, without rucaparib
# [30] = at 0.00488 µM, OCI-P5x cells, with rucaparib 20 µM, 100% = cells with rucaparib alone
# [31] = at 0.00488 µM, OCI-P5x cells, without rucaparib
# [32] = at 0.0195 µM, OCI-C5x cells, with rucaparib 10 µM, 100% = cells with rucaparib alone
# [33] = at 0.0195 µM, OCI-C5x cells, without rucaparib
# [34] = at 0.0195 µM, OCI-P5x cells, with rucaparib 20 µM, 100% = cells with rucaparib alone
structure (smiles),measurement,setting,value
Cc1nc(N)ncc1-c1nc(N2CCOCC2)c2sc(C(C)(C)O)cc2n1,AC50,[1],1.66 µM (active)
same,AC50,[2],7.43 µM (active)
same,AC50,[3],1.32 µM (active)
same,AC50,[4],0.332 µM (active)
same,AC50,[5],3.32 µM (active)
same,AC50,[6],1.05 µM (active)
same,IC50,[7],4.68 µM (active)
O=C(/C=C/c1cccnc1)NCCCCC1CCN(C(=O)c2ccccc2)CC1,AC50,[1],0.0118 µM (active)
same,AC50,[2],0.0166 µM (active)
same,AC50,[3],0.00418 µM (active)
same,AC50,[4],0.0209 µM (active)
same,AC50,[5],0.00186 µM (active)
same,AC50,[6],0.00468 µM (active)
same,AC50,[8],0.00417 µM (active)
same,SSMD,[9],1.27
same,cell count,[9],7280
same,plate-normalised HSF1 focus index,[9],1.05 (inactive)
COc1nccc(-c2c(-c3ccc(F)cc3)ncn2C2CCNCC2)n1,outcome,[1],inactive
same,outcome,[2],inactive
same,outcome,[3],inactive
same,outcome,[4],inactive
same,outcome,[5],inactive
same,outcome,[6],inactive
same,outcome,[8],inactive
same,outcome,[7],inactive
Cn1cc(CNCC2CCN(c3ncc(C(=O)NO)cn3)CC2)c2ccccc21,AC50,[1],0.417 µM (active)
same,AC50,[2],2.64 µM (active)
same,AC50,[3],0.332 µM (active)
same,AC50,[4],0.418 µM (active)
same,AC50,[5],0.209 µM (active)
same,AC50,[6],0.132 µM (active)
same,AC50,[8],0.209 µM (active)
same,fold change,[10]; [14],0.846 (inactive)
same,fold change,[10]; [15],0.734
same,cell count,[10]; [16],984
same,cell count,[10]; [17],1160
same,z-score,[11]; [18],-0.103 (inactive)
same,z-score,[11]; [19],-2.7
same,viability,[12]; [20],126% (inactive)
same,viability,[12]; [21],118% (inactive)
same,viability,[12]; [22],95.4% (active)
same,viability,[12]; [23],92.2% (active)
same,viability,[12]; [24],125% (inactive)
same,viability,[12]; [25],133% (inactive)
same,viability,[12]; [26],104% (inactive)
same,viability,[12]; [27],95.8% (active)
same,viability,[12]; [28],116% (inactive)
same,viability,[12]; [29],138% (inactive)
same,viability,[12]; [30],76.6% (active)
same,viability,[12]; [31],85.4% (active)
same,viability,[12]; [32],96.2% (active)
same,viability,[12]; [33],99.7% (active)
same,viability,[12]; [34],32.6% (active)
same,viability,"[12]; at 0.0195 µM, OCI-P5x cells, without rucaparib",51.7% (active)
same,viability,"[12]; at 0.0781 µM, OCI-C5x cells, with rucaparib 10 µM, 100% = cells with rucaparib alone",7.04% (active)
same,viability,"[12]; at 0.0781 µM, OCI-C5x cells, without rucaparib",7.55% (active)
same,viability,"[12]; at 0.0781 µM, OCI-P5x cells, with rucaparib 20 µM, 100% = cells with rucaparib alone",3.73% (active)
same,viability,"[12]; at 0.0781 µM, OCI-P5x cells, without rucaparib",9.01% (active)
same,viability,"[12]; at 0.313 µM, OCI-C5x cells, with rucaparib 10 µM, 100% = cells with rucaparib alone",5.05% (active)
same,viability,"[12]; at 0.313 µM, OCI-C5x cells, without rucaparib",5.83% (active)
same,viability,"[12]; at 0.313 µM, OCI-P5x cells, with rucaparib 20 µM, 100% = cells with rucaparib alone",1.63% (active)
same,viability,"[12]; at 0.313 µM, OCI-P5x cells, without rucaparib",1.83% (active)
same,viability,"[12]; at 1.25 µM, OCI-C5x cells, with rucaparib 10 µM, 100% = cells with rucaparib alone",3.87% (active)
same,viability,"[12]; at 1.25 µM, OCI-C5x cells, without rucaparib",5.39% (active)
same,viability,"[12]; at 1.25 µM, OCI-P5x cells, with rucaparib 20 µM, 100% = cells with rucaparib alone",1.03% (active)
same,viability,"[12]; at 1.25 µM, OCI-P5x cells, without rucaparib",0.724% (active)
same,viability,"[12]; at 5 µM, OCI-C5x cells, with rucaparib 10 µM, 100% = cells with rucaparib alone",4.54% (active)
same,viability,"[12]; at 5 µM, OCI-C5x cells, without rucaparib",5.34% (active)
same,viability,"[12]; at 5 µM, OCI-P5x cells, with rucaparib 20 µM, 100% = cells with rucaparib alone",1.24% (active)
same,viability,"[12]; at 5 µM, OCI-P5x cells, without rucaparib",1.13% (active)
c1cc(OCCN2CCCCC2)cc(-c2n[nH]c3ccc(-c4ncn[nH]4)cc23)c1,outcome,[1],inactive
same,outcome,[2],inactive
same,outcome,[3],inactive
same,outcome,[4],inactive
same,outcome,[5],inactive
same,outcome,[13],inactive
same,outcome,[8],inactive
same,outcome,[7],inactive
c1cncc(CN2CCC(n3ncc4c(N5CCOCC5)nc(-c5ccc6[nH]ccc6c5)nc43)CC2)c1,AC50,[1],7.42 µM (active)
same,AC50,[2],8.33 µM (active)
same,AC50,[3],14.8 µM (active)
same,AC50,[4],2.09 µM (active)
same,AC50,[5],16.6 µM (active)
same,AC50,[6],5.25 µM (active)
same,AC50,[8],20.9 µM (active)
same,outcome,[7],inactive
same,fold change,[10]; [14],0.951 (inactive)
same,fold change,[10]; [15],0.489
same,cell count,[10]; [16],2980
same,cell count,[10]; [17],3130
same,z-score,[11]; [18],4.98 (active)
same,z-score,[11]; [19],-1.65
Cc1ccc(C(=O)Nc2cccc(C(F)(F)F)c2)cc1Nc1nc(-c2cccnc2)nc2c1cnn2C,AC50,[1],16.6 µM (active)
same,outcome,[2],inactive
same,AC50,[3],18.7 µM (active)
same,AC50,[4],16.6 µM (active)
same,AC50,[5],18.6 µM (active)
same,AC50,[13],23.5 µM (active)
same,AC50,[8],20.9 µM (active)
same,outcome,[7],inactive
same,fold change,[10]; [14],1.02 (inactive)
same,fold change,[10]; [15],1.01
same,cell count,[10]; [16],4020
same,cell count,[10]; [17],3950
same,z-score,[11]; [18],-0.539
same,z-score,[11]; [19],2.14
O=C1NC(=O)/C(=C\c2ccc(-c3ccc(F)cc3)o2)S1,outcome,[1],inactive
same,outcome,[2],inactive
same,outcome,[3],inactive
same,outcome,[4],inactive
same,outcome,[5],inactive
same,outcome,[13],inactive
same,outcome,[7],inactive
CCCCCCCCCC(=O)N[C@@H](Cc1c[nH]c2ccccc12)C(=O)N[C@H](CC(N)=O)C(=O)N[C@@H](CC(=O)O)C(=O)N[C@@H]1C(=O)NCC(=O)N[C@@H](CCCN)C(=O)N[C@@H](CC(=O)O)C(=O)N[C@H](C)C(=O)N[C@@H](CC(=O)O)C(=O)NCC(=O)N[C@H](CO)C(=O)N[C@@H]([C@@H](C)CC(=O)O)C(=O)N[C@@H](CC(=O)c2ccccc2N)C(=O)O[C@@H]1C,outcome,[1],inactive
same,outcome,[2],inactive
same,outcome,[3],inactive
same,outcome,[4],inactive
same,outcome,[5],inactive
same,outcome,[13],inactive
same,outcome,[8],inactive
CCc1c(O)cc(O)c(C(=O)c2ccc(OCCN3CCOCC3)c(OC)c2)c1CC(=O)N(CCOC)CCOC,AC50,[1],0.235 µM (active)
same,AC50,[2],3.32 µM (active)
same,AC50,[3],0.372 µM (active)
same,AC50,[4],1.32 µM (active)
same,AC50,[5],0.833 µM (active)
same,AC50,[6],0.742 µM (active)
same,AC50,[8],0.742 µM (active)
same,outcome,[7],inactive
same,fold change,[10]; [14],1.03 (inactive)
same,fold change,[10]; [15],0.454
same,cell count,[10]; [16],3640
same,cell count,[10]; [17],3520
same,z-score,[11]; [18],-0.316 (inactive)
same,z-score,[11]; [19],0.722
CNC(=O)c1ccc(C)c(-n2c(C)cc(OCc3ccc(F)cc3F)c(Br)c2=O)c1,outcome,[1],inactive
same,outcome,[2],inactive
same,outcome,[3],inactive
same,outcome,[4],inactive
same,outcome,[5],inactive
same,outcome,[7],inactive
same,fold change,[10]; [14],0.88 (inactive)
same,fold change,[10]; [15],0.999
same,cell count,[10]; [16],7360
same,cell count,[10]; [17],8370
same,SSMD,[9],3.49
same,cell count,[9],7630
same,plate-normalised HSF1 focus index,[9],1.22 (inactive)
same,z-score,[11]; [18],-0.398 (inactive)
same,z-score,[11]; [19],-1.25
same,viability,[12]; [20],104% (inactive)
same,viability,[12]; [21],124% (inactive)
same,viability,[12]; [22],115% (inactive)
same,viability,[12]; [23],115% (inactive)
same,viability,[12]; [24],110% (inactive)
same,viability,[12]; [25],124% (inactive)
same,viability,[12]; [26],107% (inactive)
same,viability,[12]; [27],105% (inactive)
same,viability,[12]; [28],105% (inactive)
same,viability,[12]; [29],102% (inactive)
same,viability,[12]; [30],112% (inactive)
same,viability,[12]; [31],111% (inactive)
same,viability,[12]; [32],97.8% (active)
same,viability,[12]; [33],113% (inactive)
same,viability,[12]; [34],114% (inactive)
